# Assay outcomes (PubChem BioAssay)
# Sampled rows, rich in hits. Any-hit rate of the full collection: about 15%.
# VP16 counter = counter-screen for ROR gamma inhibitors: Gal4-VP16 reporter. Drosophila S2 Gal4-VP16 UAS-luciferase, luminescence, 20 h. AID 2546. Potency, µM (titrated, usually from 53.6 µM), inactives show at the highest dose activity, negative = inhibition, actives largely listed as inhibitors. 310,000 tested, 3.5% active;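 further: Gal4-VP16 expression switched on by copper sulfate through the metallothionein promoter; nearly all actives have a fitted effect of over 50% in size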
# RORg inh = ROR gamma (mouse) transcription inhibition. P51450. Drosophila S2 Gal4-RORgamma UAS-luciferase reporter, 20 h. Potency, µM (titrated, usually from 53.6 µM), for inactives: at the highest dose activity change, negative = inhibition, most hits filed as inhibitors. 310,000 tested, 5.4% active; further: nearly all actives have a fitted effect of over 60% in size
# Target sequence (P51450 whole entry, looked up, the tested form may be a part): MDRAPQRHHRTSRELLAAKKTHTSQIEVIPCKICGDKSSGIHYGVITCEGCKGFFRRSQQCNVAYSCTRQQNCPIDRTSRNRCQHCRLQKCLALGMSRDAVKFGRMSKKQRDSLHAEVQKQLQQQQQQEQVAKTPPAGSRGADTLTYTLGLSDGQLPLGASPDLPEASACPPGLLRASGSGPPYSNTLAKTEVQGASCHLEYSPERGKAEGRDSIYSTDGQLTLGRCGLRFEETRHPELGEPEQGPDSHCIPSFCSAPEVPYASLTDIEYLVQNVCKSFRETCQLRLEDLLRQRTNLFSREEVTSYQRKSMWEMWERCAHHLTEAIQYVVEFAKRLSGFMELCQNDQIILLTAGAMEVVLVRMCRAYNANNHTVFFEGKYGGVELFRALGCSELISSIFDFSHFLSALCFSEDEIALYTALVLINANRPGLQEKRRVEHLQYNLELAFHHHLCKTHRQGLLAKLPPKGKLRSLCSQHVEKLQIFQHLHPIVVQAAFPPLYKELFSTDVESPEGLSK
#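 Drosophila S2 cells stably expressing Gal4-DBD/mouse RORγ fusion under metallothionein promoter plus UAS-luciferase; compound 1 h, then 700 uM CuSO4 induction for 20 h at ambient temperature; inhibition read as reduced luminescence.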
# TDP1 cell noCPT = qHTS for Inhibitors of human tyrosyl-DNA phosphodiesterase 1 (TDP1): qHTS in cells in absence of CPT; Potency, µM (highest dose often 46.2 µM), for the others: top-dose activity change, negative = growth inhibition, usual class: inhibitors; 420,000 tested, 15% active; DT40 Tdp1-/- hTDP1 cells, no CPT, ATP luminescence, 48 h; further: nearly all actives have a fitted effect of over 55% in size
#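 Chicken DT40 Tdp1-/- cells stably complemented with human TDP1 were seeded at 400 cells/well with DMSO in place of 20 nM camptothecin. After compound pinning, cells grew at least 48 hr at 37 °C; viability read by CellTiter-Glo luminescence.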
# TDP1 cell CPT = growth inhibition of DT40 Tdp1-/-;hTDP1 cells with camptothecin (screen for TDP1 inhibitors); chicken DT40 Tdp1-/-;hTDP1 cells + 20 nM CPT, ATP luminescence, 48 h; Potency, µM (series often up to 46.2 µM), for the others: at the highest dose activity change, negative = growth inhibition, actives largely listed as inhibitors; 420,000 tested, 12% active; AID 686979; further: nearly all actives have a fitted effect of over 55% in size
#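 Chicken DT40 Tdp1-/- cells stably complemented with human TDP1 were seeded at 400 cells/well in medium containing 20 nM camptothecin, exposed to pin-transferred compounds, and grown at 37 °C for at least 48 hr. Viability was read as ATP luminescence.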
# 12-LOX inh = inhibitors of human 12S-lipoxygenase ALOX12. P18054. purified 12hLO, xylenol orange hydroperoxide absorbance. Potency, µM (series often up to 108 µM), inactives show top-dose activity change, negative = inhibition, hits mostly inhibitors. 580,000 tested, 1.1% active
#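 Purified human 12hLO at 150 nM in 25 mM Hepes, 0.01% Triton X-100, pH 7.0, preincubated 15 min at room temperature with compound. Reaction started with 40 uM arachidonic acid, 30 min at room temperature. Hydroperoxide measured by Fe-xylenol orange, 573/405 nm absorbance ratio.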
# ELG1 DNA repair = blocks ELG1-dependent DNA repair in HEK293T cells | Potency, µM (top dose mostly 46.1 µM), for the others: top-dose activity change, negative = inhibition, hits mostly inhibitors | AID 504467 | 330,000 tested, 2.3% active | HEK293T ELG1-luciferase reporter, luminescence, 16 h; DNA damage induced by 5-fluorouridine; further: nearly all actives have a fitted effect of over 55% in size
#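 Cells (2,000 per well) received 5-fluorouridine plus test compound or DMSO and were incubated 16 hr at 37 °C, 5% CO2. Luciferase activity was read by luminescence 30 min after ONE-Glo addition; signal suppression marked inhibition of damage-induced ELG1 function.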
# The depositor's hits bear a star; ? = inconclusive; / = no result given; [ ] = dose if it differs, or a comment. The call rests on the fitted dose curve; in most records, active means well fitted curve in the direction sought with a large enough effect; inconclusive means small, poorly fitted or top-dose-only effect, or another doubt; inactive means no such curve, though single readings can be large; an effect the other way counts as inactive or inconclusive. On the % scale 0 is the no-effect control and ±100 the full control effect; potency means the concentration at half of the fitted maximal effect.
SMILES,VP16 counter,RORg inh,TDP1 cell noCPT,TDP1 cell CPT,12-LOX inh,ELG1 DNA repair
Nc1nonc1-n1nnc(C(=O)N/N=C/c2ccc(O)cc2)c1CN1CCCCCC1,/,/,-2%,-6%,0%,/
COc1cc(-c2nnc3n2C(C)(C)Cc2cc(C)c(C)cc2-3)cc(OC)c1OC,/,/,/,/,-33%,/
COc1ccccc1CCNC(=O)CCc1c(C)c2cc3c(C)coc3c(C)c2oc1=O,/,/,?,?,-20%,/
Cc1ccc(O)c(C(CC(=O)NC2CCCCC2)c2ccccc2)c1 (configuration not stated),-6%,25%,23µM*,-67%,-11%,-2%
N=c1oc2ccccc2cc1C(=O)NC1CCCCCC1,?,?,-18%,-29%,6%,?
COc1ccc(C(=O)N2CCC(C(=O)N3CCCCCCNC(=O)CC3)CC2)cc1F,/,/,/,/,59%,/
CCOc1ccc(NC(=O)CC2C(=O)N(c3cccc(C)c3)C(=O)N2CCC2=CCCCC2)cc1 (configuration not stated),/,/,23µM*,?,?,/
O=C(NCCc1ccccc1)C12CC3CC(CC(C3)C1)C2,/,/,/,/,-23%,/
Cc1cc(NC(=O)/C=C/c2cccc(F)c2)n(-c2nc3ccccc3[nH]2)n1,2.8µM*,1.6µM*,12µM*,23µM*,-21%,?
COc1ccc(CCNc2nc3cc(OC)c(OC)cc3c3nc(-c4ccccc4)nn23)cc1OC,/,/,2.9µM*,5.8µM*,-6%,/
COc1cc2c(cc1OC)C(c1ccc(-c3ccc(Cl)c(Cl)c3)o1)=NCC2,?,13µM*,1.8µM*,4.1µM*,?,15µM*
Cc1ccc(Nc2cc(C)nc3c(C)c(C)cc([N+](=O)[O-])c23)cc1,/,/,/,/,15%,/
Cc1ccc(/C=N/Nc2nc(Cl)c(Cl)cc2Cl)s1,?,11µM*,-2%,-6%,1%[57.4 µM],?
Cc1ccc(-c2nn3c(C)nnc3s2)cc1NC(=O)c1ccc(-c2cccc(Cl)c2)o1,4%,5%,18µM*,23µM*,0%,18µM*
O=C(NCCCO)C(=O)c1c(-c2ccccc2)cc2ccccn12,-8%,-8%,-5%,0%,-20%,5%
COC(=O)C1=C(C)N=c2s/c(=C/c3ccoc3)c(=O)n2C1c1ccccc1 (configuration not stated),4%,-5%,?,23µM*,/,/
O=C(N/N=C/c1ccc(N2CCOCC2)s1)c1ccccc1Br,-7%,11µM*,-4%,12%,-4%,7%
O=C(c1cc(-c2ccc3c(c2)OCO3)on1)N1CCCCC1,11µM*,?,-3%,5%,-6%,?
O=C(Nc1nc(-c2ccc(F)c(F)c2)cs1)Nc1ccc(F)cc1F,-2%,-2%,0.65µM*,1.6µM*,0%,20%
CN(C)CCNC(=O)c1c(CSc2ccc(Cl)cc2)noc1C(=O)NCc1ccccc1,/,/,16µM*,18µM*,?,/
Cc1ccc(Cn2c(=S)[nH]c3ccccc3c2=O)cc1,6.3µM*,4µM*,9%,0%,3%,12%
CCOCCn1c(N2CCN(c3ccc(OC)cc3)CC2)nc2c1c(=O)n(C)c(=O)n2C,7%,5%,?,?,0%,?
CCCOc1ccc(C2Nc3cccc4cccc(c34)N2)cc1,-18%,-28%,6.5µM*,21µM*,?,?
COc1cccc(CC(=O)N2CCC(c3noc(CO)n3)C2)c1 (configuration not stated),/,/,/,/,30%,/
CCOc1ccccc1N1CCN(C(=S)NC(=O)C23CC4CC(CC(C4)C2)C3)CC1,3.5µM*,3.5µM*,16µM*,18µM*,?,-16%
SMILES,VP16 counter,RORg inh,TDP1 cell noCPT,TDP1 cell CPT,12-LOX inh,ELG1 DNA repair
CNC(=O)c1ccc(-c2nc(CN3CCN(C(=O)Nc4cccc(Cl)c4)CC3)c(C)o2)cc1,/,/,/,/,38%,/
CN1CCN(C(=O)c2cc3c(c(-c4cccc(Br)c4)n2)[C@H](CCO)N(S(=O)C(C)(C)C)C3)CC1 (some centres not stated),/,/,-3%,-21%,2%,/
COc1ccc2nc(SCC(=O)NC3CCCCC3C)[nH]c2c1 (configuration not stated),/,/,9.2µM*,16µM*,0%,-19%
Cc1cccc(NC(=S)N2CCN(c3ccccc3F)CC2)c1C,10µM*,8.9µM*,-11%,-10%,-7%,-5%
O=C(CCN1C(=O)/C(=C/c2ccccc2Cl)SC1=S)NCCCN1CCOCC1,-24%,-43%,?,?,1%,3%
CCC(C)NC(=S)Nc1cc(C)cc(C)c1 (configuration not stated),/,/,/,/,-17%,/
NS(=O)(=O)c1ccc(O)cc1,/,/,/,/,28%,/
Cc1cc2c(c(=O)n1Cc1ccccn1)C(c1cc3c(cc1Br)OCO3)C(C#N)=C(N)O2 (configuration not stated),/,/,/,/,7%,/
CSc1ccc(-c2noc(-c3ncn4c3COC(c3ccccc3Cl)C4)n2)cc1 (configuration not stated),/,/,/,/,28%,/
Cc1ccc(-c2noc(CN3CCCC3c3cccs3)n2)cc1 (configuration not stated),/,/,/,/,-7%,/
CCn1nc(C)c2ccn(CC(=O)NCc3ccccc3C(F)(F)F)c(=O)c21,/,/,/,/,0%,/
CN(C)Cc1ccccc1CN(C)c1nc(-c2cccnc2)nc2c1CNC2,/,/,/,/,82%,/
COCCN1CCC(CNC(C)=O)CC1,/,/,/,/,-26%,/
CCn1ncc(CN2CCCC(C(=O)Nc3cccc(-c4cc5ccccc5[nH]4)c3)C2)c1C (configuration not stated),-13%,-15%,?,21µM*,-24%,-8%
COc1ccc(NC(=S)N2CCN(C(c3ccccc3)c3ccccc3)CC2)cc1OC,13µM*,8.9µM*,-27%,-27%,-13%,?
Cc1ccc(-c2n[nH]c(=O)c3ccccc23)cc1N,-10%,39%,-23%,?,0%,-29%
COc1ccc(/C=N/N2CCN(c3ccccc3OC)CC2)cc1OC,-8%,9%,-18%,-6%,19%,18%
NNC(=S)Nc1ccc(S(=O)(=O)N2CCOCC2)cc1,3%,?,15%,-7%,-2%,1%
